B1: design_618_d4ffd631-0ea2-432e-ba0f-bd3d6297b2a0_472_dldesign_0_cycle1_af2pred (protein)
chain: MNEAQRIAAARGAARVAAAAAEKDPALGKAILAGAAATFADSPAALKALAATAREEAEKASPEAGAALKAAAAEVEAAAA
B2: design_618_d4ffd631-0ea2-432e-ba0f-bd3d6297b2a0_955_dldesign_0_cycle1_af2pred (protein)
chain: AAASEIMAKFAAGVAKNVAAVLKEDPEKGIEVGKKLAEIILAADPQAGAKLAQAFAEYVKKYAPLIPADKKAAAEAYFNALAEKGA
B3: design_618_d4ffd631-0ea2-432e-ba0f-bd3d6297b2a0_442_dldesign_0_cycle1_af2pred (protein)
chain: AAATRATADAALAELERVGEVAVTVAKSALEAGFSKETALKIGTSLVENVVTGATAAVADDPAAQARIRAAGERIKEEIRKAL
B4: design_618_d4ffd631-0ea2-432e-ba0f-bd3d6297b2a0_776_dldesign_0_cycle1_af2pred (protein)
chain: GAEEELKKAEEMGEIAESIAKQAAKASGSKEAKELLKKAKELVKKAKENAKDKEKIKELLKELSRLAGQAAKQLIAALK
B5: design_618_d4ffd631-0ea2-432e-ba0f-bd3d6297b2a0_941_dldesign_0_cycle1_af2pred (protein)
chain: SEEVKKALEEVEKLLDEAIKAAKAGDIGTAAVLLAKAAAIADKAHPEAGAVIRQGLAEAIAAAADPEKAAKVIEEAREKVKKILEA
B6: design_618_d4ffd631-0ea2-432e-ba0f-bd3d6297b2a0_1177_dldesign_0_cycle1_af2pred (protein)
chain: AQATLASAQALTNAAETALKTSPEYAPLALQLAQQGIELAKQAAKEGAKEDPATAKEAKEVQKKAEEVAKQAQKILA
B7: design_618_d4ffd631-0ea2-432e-ba0f-bd3d6297b2a0_931_dldesign_0_cycle1_af2pred (protein)
chain: AAAAEAALARAVAVLGRAFQQAVASPDLAEADALLDAGLAEALAITAADPEAAAAVRRLAAQMRAKVRELVS
B8: design_618_d4ffd631-0ea2-432e-ba0f-bd3d6297b2a0_687_dldesign_0_cycle1_af2pred (protein)
chain: AAAQQLAVQSATAFARQAIAAAQAALELAKADPSAKEEIERLLNQARASLQNALLVGQSSPEAAAIAQEAQATVEKLAAETAKAAAA
B9: design_618_d4ffd631-0ea2-432e-ba0f-bd3d6297b2a0_1565_dldesign_0_cycle1_af2pred (protein)
chain: MEEELKKIEEVKELGKKIGEELAKKILEYAKENASLPIEEILRKMVEMTREAVEKIYKLIPSELAEIGARIVWGAGSQAMIQGVRLIG
B10: design_618_d4ffd631-0ea2-432e-ba0f-bd3d6297b2a0_1622_dldesign_0_cycle1_af2pred (protein)
chain: SKEEREKIYKEALKNLEKMGTLLLDLAAQGSAADVAAAKAAIEEAKKLIEEAKKANPEEAKKLAKEAHDILSKALAAVSKSVIA
B11: design_618_d4ffd631-0ea2-432e-ba0f-bd3d6297b2a0_729_dldesign_0_cycle1_af2pred (protein)
chain: AKEEVVEQAKQVAEAALALAKQVSPEWEKKAKEALELVEKAKEGNLEEAQKVAGEVMRIAAEVLAAYTAKQA
B12: design_618_d4ffd631-0ea2-432e-ba0f-bd3d6297b2a0_848_dldesign_0_cycle1_af2pred (protein)
chain: MERAISLGKAAAVAGIAGSTAALKNIVKTIAKLSPEEAKKAAEVAAKEIIKAPNAKEMLKAAADAAKEVGTESGKAAAEVFEKAAKKA
B13: design_618_d4ffd631-0ea2-432e-ba0f-bd3d6297b2a0_800_dldesign_0_cycle1_af2pred (protein)
chain: MSEAAKEVAELAEYVSKQAKEAGNEEAAKLAKEGAELAKEGAKDPSTAGEKIAEALKLYIQASQQLVAYQQA
B14: design_618_d4ffd631-0ea2-432e-ba0f-bd3d6297b2a0_1624_dldesign_0_cycle1_af2pred (protein)
chain: MKAEVEALREQVSKAVNAATKAGSAAALKDGLASSQKLSEVMEEVGELVKKGNEATKKGEYEEALKYYQKAIEIATDAKAYFEKVAAA
B15: design_618_d4ffd631-0ea2-432e-ba0f-bd3d6297b2a0_1320_dldesign_0_cycle1_af2pred (protein)
chain: AAAEAAAAAVRAATAAGVARVEALAAAAGDAEVAALARAEAARIREVGAVLEEIARATGPFGGEVGLKSVATVTANAEARIAEAA
B16: design_618_d4ffd631-0ea2-432e-ba0f-bd3d6297b2a0_1130_dldesign_0_cycle1_af2pred (protein)
chain: AEAVAKAALTSAKNLAEMAIRLAESGEKLEEAKKALEVAKAMAEQAEKLNPKYGKEAKAAVEKAEKKLKEAE
B17: design_618_d4ffd631-0ea2-432e-ba0f-bd3d6297b2a0_719_dldesign_0_cycle1_af2pred (protein)
chain: AAALAEVQEKALEAAKKASELAREARKAGDEEKAKKFEELMNTLMSAAGAAAQDLEAAKEKIDKAIKEIEELAKN
B18: design_618_d4ffd631-0ea2-432e-ba0f-bd3d6297b2a0_1447_dldesign_0_cycle1_af2pred (protein)
chain: MQGHIDRLNRGAEAALAAAESGEITEEQARIIRNGAMIAYDAAEAYEKTTRAAELLQTTPEGREEGGKILRELAEKMLARAKELL
B19: design_618_d4ffd631-0ea2-432e-ba0f-bd3d6297b2a0_1274_dldesign_0_cycle1_af2pred (protein)
chain: MSPEEAKAQAEELAKQAKENKAKALATVADPAKAGEHIVQIAKNAAALQRIAAEVPEVAAYAKAKAREASKYLAEASTAAAAA

These binders were tested against CD276, Q5ZPR3.
CD276, Q5ZPR3, sequence (Q5ZPR3 whole entry): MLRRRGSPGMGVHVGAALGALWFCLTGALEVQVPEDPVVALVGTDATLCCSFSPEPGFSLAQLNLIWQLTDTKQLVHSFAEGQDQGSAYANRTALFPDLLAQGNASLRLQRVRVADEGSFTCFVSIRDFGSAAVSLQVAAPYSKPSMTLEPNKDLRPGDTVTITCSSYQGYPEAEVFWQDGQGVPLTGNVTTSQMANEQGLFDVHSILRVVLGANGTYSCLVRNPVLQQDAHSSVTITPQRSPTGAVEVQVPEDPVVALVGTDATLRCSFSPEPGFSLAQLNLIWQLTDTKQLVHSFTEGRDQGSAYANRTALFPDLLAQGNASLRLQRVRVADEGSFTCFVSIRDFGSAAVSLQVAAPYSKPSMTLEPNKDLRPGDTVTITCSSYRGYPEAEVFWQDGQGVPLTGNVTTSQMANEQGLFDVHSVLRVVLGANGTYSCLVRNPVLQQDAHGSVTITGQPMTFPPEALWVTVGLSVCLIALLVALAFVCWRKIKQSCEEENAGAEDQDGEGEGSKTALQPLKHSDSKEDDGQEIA

Binding in a display sort, inactive:
B1 not found
B2 not found
B3 not found
B4 not found
B5 not found
B6 not found
B7 not found
B8 not found
B9 not found
B10 not found
B11 not found
B12 not found
B13 not found
B14 not found
B15 not found
B16 not found
B17 not found
B18 not found
B19 not found

Reference: publication PMC13494018
